# Measured values taken from paper PMC4336329 (PLoS ONE, 2015).
# The campaign covered roughly 310,000 compounds. About 14,000 (4.5%) showed an effect of 50% or more. Effects have a minus sign here. Many of the other results were omitted from the sample, so strong results are more common in it than they were.
# Target: human ether-à-go-go-related gene (hERG) potassium channel (human, UniProt Q12809)
# Test: primary screen, population patch clamp on CHO cells stably expressing hERG; higher = less effect of the substance
# 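Note: peak tail current of the secondary pulse compared with the same well before compound.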
# human ether-à-go-go-related gene (hERG) potassium channel, sequence (Q12809 whole entry, looked up): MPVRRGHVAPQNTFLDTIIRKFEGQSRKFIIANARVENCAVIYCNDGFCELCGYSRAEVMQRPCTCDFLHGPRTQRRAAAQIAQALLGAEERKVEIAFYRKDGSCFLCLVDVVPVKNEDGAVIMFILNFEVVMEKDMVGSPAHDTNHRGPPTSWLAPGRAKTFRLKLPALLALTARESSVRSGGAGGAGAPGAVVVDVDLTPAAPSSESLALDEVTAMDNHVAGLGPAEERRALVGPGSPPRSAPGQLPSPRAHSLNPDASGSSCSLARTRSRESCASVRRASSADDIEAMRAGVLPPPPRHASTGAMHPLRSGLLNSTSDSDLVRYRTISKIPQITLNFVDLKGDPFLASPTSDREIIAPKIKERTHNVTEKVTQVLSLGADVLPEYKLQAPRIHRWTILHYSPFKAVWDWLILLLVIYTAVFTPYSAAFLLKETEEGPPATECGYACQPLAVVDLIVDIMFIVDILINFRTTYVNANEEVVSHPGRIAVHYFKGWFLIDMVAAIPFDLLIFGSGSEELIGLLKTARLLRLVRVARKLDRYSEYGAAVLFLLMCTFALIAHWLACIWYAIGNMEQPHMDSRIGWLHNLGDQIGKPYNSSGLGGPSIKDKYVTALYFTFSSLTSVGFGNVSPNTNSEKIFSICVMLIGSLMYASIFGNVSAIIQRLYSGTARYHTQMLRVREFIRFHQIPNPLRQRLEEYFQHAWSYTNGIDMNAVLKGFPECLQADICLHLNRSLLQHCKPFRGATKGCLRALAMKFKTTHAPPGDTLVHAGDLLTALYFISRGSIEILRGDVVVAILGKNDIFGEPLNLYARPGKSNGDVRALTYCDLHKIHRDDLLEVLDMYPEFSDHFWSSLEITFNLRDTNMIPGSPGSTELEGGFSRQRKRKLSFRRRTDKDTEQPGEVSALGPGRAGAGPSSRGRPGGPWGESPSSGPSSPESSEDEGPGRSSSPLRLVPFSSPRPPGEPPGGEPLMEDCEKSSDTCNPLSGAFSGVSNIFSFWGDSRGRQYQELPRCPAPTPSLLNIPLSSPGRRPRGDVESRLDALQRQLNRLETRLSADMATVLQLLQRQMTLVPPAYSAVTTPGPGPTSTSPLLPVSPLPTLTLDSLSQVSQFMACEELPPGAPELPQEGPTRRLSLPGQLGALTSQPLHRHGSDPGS
row,Compound,"hERG current change (%, negative = inhibition) at 10uM [%]"
1,CC12CCC(C(=O)Nc3ccccc3Cl)([C@H](Br)C1=O)C2(C)C (some centres unmarked),15.9
2,O=C(N/N=C/c1coc2ccccc2c1=O)c1ccccc1,10.6
3,COc1cc(S(=O)(=O)N(Cc2ccccc2)Cc2ccccn2)ccc1-n1cnnn1,2.81
4,O=C(O)CCc1ccc(S(=O)(=O)N2CCOCC2)cc1,9.65
5,N#CC1(NC(=O)COC(=O)C23CC4CC(CC(O)(C4)C2)C3)CCCCC1,4.38
6,O=C(Cc1ccccc1)N/N=C/c1ccc(OCC(=O)Nc2ccccc2)cc1,-14.2
7,Cn1c(COc2ccc(C(=O)O)cc2)nc2ccccc21,14.7
8,CSc1ccc(C#N)cc1NC(=O)c1ccccc1,-36.5
9,Clc1ccc(-c2nc(N3CCCCC3)nc3ccccc23)cc1,4.29
10,CC(C(=O)NCc1cccnc1)N1C(=O)c2ccccc2C1=O (centres unmarked),17.4
11,COc1ccc(NC(=O)NCCCN2CCN(c3ccccc3F)CC2)cc1,-63.6
12,CCN(CC)c1ccc(CNCCc2ccccc2F)cc1.Cl,-5.46
13,CC(C)(C)NC(=O)NC(=O)CN1CCN(Cc2ccccc2)CC1,-1.77
14,CCOC(=O)c1sc2nc(CC(=O)OC)nc(NCc3ccc(Cl)cc3)c2c1C,-7.35
15,O=C(CNC(=O)c1ccco1)N/N=C/c1cccs1,14.9
16,O=[N+]([O-])c1ccc(/C=N/Nc2nc(N3CCCCC3)nc(N3CCCCC3)n2)o1,-18.1
17,Cc1cc(C)cc(OCC(=O)NNC(=O)c2ccccn2)c1,-34.6
18,O=C(c1ccco1)N1CCN(Cc2cc(=O)c(OCc3cccc(Cl)c3)co2)CC1,-74.7
19,CN(C)c1nc(SCC#N)nc(N(C)C)n1,-3.57

row,Compound,"hERG current change (%, negative = inhibition) at 10uM [%]"
1,CCC1C(=O)C(C)(C)C(=O)OC1c1ccc([N+](=O)[O-])cc1 (centres unmarked),-7.26
2,O=C(NCCCNc1ccnc2cc(Cl)ccc12)c1ccccc1F,-72.4
3,COc1cccc(N2CCc3c(C)nc4ccc(Cl)cc4c32)c1,-72.9
4,Cc1cccn2c(CN3CCCN(C=O)CC3)c(C(=O)N(C)CCc3ccccc3)nc12,26.6
5,COc1cccc(N2CCN(C3CC(=O)N(c4ccc(Cl)c(Cl)c4)C3=O)CC2)c1 (centres unmarked),-0.0262
6,CCOC(=O)CCNC(=O)N1CCCC(C(=O)c2cc(C)c(OC)c(C)c2)C1 (centres unmarked),5.81
7,O=C(O)C(F)(F)F.O=C1C(Cc2ccccc2)Nc2ncnc(N3CCN(c4ccccc4)CC3)c2N1Cc1ccc(Cl)cc1 (centres unmarked),0.92
8,CN(C)/C=N/c1[nH]ncc1C#N,16
9,O=C(CSc1nnc(NC(=O)c2ccco2)s1)NC1CCCCC1,2.07
10,CC(=O)NC(Cc1cc(C)ccc1C)C(=O)N1CCN(C(=O)c2ccc([N+](=O)[O-])cc2)CC1 (centres unmarked),-30.2
11,COc1cc(Cl)c(C)cc1NC(=O)COC(=O)c1cc(SC)ccc1Cl,8.99
12,CN1CCN(c2ccc(NS(=O)(=O)c3ccc(Cl)cc3)cn2)CC1,-40.2
13,OCCNc1c2c(nc3ccccc13)CCCC2,-39
14,CCOC(=O)C1CCN(C(=O)c2sc3nc(-c4ccccc4)cn3c2C)CC1,-41
15,CCOC(=O)C1(Cc2cccc(OC)c2)CCN(Cc2ccc(C)s2)CC1,-67.1
16,COc1ccccc1P(=O)(c1ccccc1)c1ccccc1,15.1
17,COc1ccc(NS(=O)(=O)c2cccc(C(=O)NCC(c3ccccc3OC)N3CCCC3)c2)cc1 (centres unmarked),-55.4
18,COc1ccc(-c2c(-c3cc(OC)cc(OC)c3)n(C)c3ccc(-c4ccc(S(N)(=O)=O)cc4)cc23)cc1,14.8
19,COc1ccc(Nc2nc(N3CCN(S(=O)(=O)N(C)C)CC3)nc3ccccc23)cc1,-5.03

row,Compound,"hERG current change (%, negative = inhibition) at 10uM [%]"
1,Cc1cnc(C(=O)OC(C)C(=O)NCc2ccccc2)cn1 (centres unmarked),3.99
2,COc1ccc(OCC(=O)N2CCN(Cc3ccc(SC)cc3)CC2)cc1.O=C(O)C(=O)O,-50.9
3,Nc1nonc1C(=O)NCCNC(=O)c1ccccc1F,4.12
4,Cc1cccc(N2CC(O)(c3cccs3)[N+]3=C2CCCC3)c1.[Br-] (centres unmarked),-12.3
5,CCN(Cc1ccccc1)C(=O)C1CCN(C/C(C)=C/c2ccccc2)CC1.O=C(O)C(=O)O,-70.4
6,CCN1CCN(c2cc(C)c3cc(NC(=S)N4CCN(c5ccccc5)CC4)ccc3n2)CC1,-0.088
7,COc1ccc(C(O)P(=O)(OCC(C)C)c2ccc(N(C)C)cc2)c(OC)c1 (centres unmarked),-3.56
8,Cc1cc(C)n2nc(C(=O)OCC(=O)N3CC(C)CC(C)C3)nc2n1 (centres unmarked),15.4
9,CN1CCN(C(=O)Nc2cccc(-c3ccccc3)c2)CC1,-3.63
10,Cl.OCCNCc1cc(Br)ccc1OCc1ccc(F)cc1,-49.7
11,CC(=O)Nc1ccc(SC[C@H](Cc2ccccc2)N2CC[C@@H](C)CCC2=O)cc1,-8.11
12,O=C(NCCSc1ccc(Cl)cc1)c1ccc(CN2CCOCC2)cc1,-58.5
13,CCN1CCN(c2cc(C)c3cc(NC(=O)c4cccc(OC)c4)ccc3n2)CC1,-50.9
14,COCCn1c(COc2ccc(OC)cc2)nc2ccccc21,-14.3
15,COC(=O)c1c(C(=O)OC)c(-c2ccc(Br)cc2)n2c1CS(=O)C2 (centres unmarked),-1.16
16,Cc1ccc(/C=N/NC(=O)Cn2cnc3ccccc32)o1,3.48
17,Cc1cc(NC(=O)Nc2ccc(F)cc2)no1,-8.3
18,O=C(CCc1ccccc1)Nc1cccc(NC(=O)CCc2ccccc2)c1,-13.4
